Sampled rows, rich in hits. Any-hit rate of the full collection: about 10%.
GPT2 inh: Primary qHTS assay for inhibitors of Glutamate pyruvate transaminase 2 (GPT2); hit rate 0.25% among 100,000; Alanine aminotransferase 2 (Homo sapiens), Q8TD30; Potency, µM (doses to about 57.7 µM), inactives show at the highest dose activity change, negative = inhibition, usual class: inhibitors; Recombinant GPT2, coupled pyruvate oxidase/HRP Amplex Red fluorescence; also: nearly all actives have a fitted effect of over 60% in size
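Fluorescence of coupled pyruvate oxidase/HRP/Amplex Red system (50uM Amplex, 30 min, dark) reports pyruvate formed by GPT2. Enzyme reaction: 10ng/uL GPT2, 2mM L-alanine, 250uM a-KG, 30 min room temperature, pH 7.5; 50uM AOA control.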
HEK cytotox: Cytotoxic Profiling in HEK 293 Cell Line of Diverse Libraries Using Quantitative High-Throughput Screening; HEK 293 viability, ATP luminescence (CellTiter-Glo), 48-72 h; Potency, µM (highest dose often 115 µM), for inactives: at the top dose activity change, negative = cytotoxicity, most hits filed as inhibitors; hit rate 6.6% among 94,000; AID 1345083, 2018; also: nearly all actives have a fitted effect of over 60% in size
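CellTiter-Glo luminescence (cellular ATP) was read after 48 or 72 hr of compound exposure at 37 degree Celsius. Cells were HEK 293 plated at 250 cells/well.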
FLuc inh: Firefly luciferase inhibition profiling of diverse chemical library using quantitative high-throughput screening. hit rate 2.5% among 76,000. Potency, µM (doses to about 115 µM), actives largely listed as inhibitors. purified P. pyralis luciferase, luminescence, biochemical. Luciferin 4-monooxygenase (Photinus pyralis), P08659; also: nearly all actives have a fitted effect of over 65% in size
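Inhibitors were tested against purified firefly luciferase in a biochemical, low-substrate format (both substrates at 10uM) and luminescence measured with a CCD imager.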
NIH3T3 tox: Cytotoxic Profiling in NIH 3T3 Cell Line of Diverse Libraries Using Quantitative High-Throughput Screening | NIH 3T3 viability, CellTiter-Glo ATP luminescence, 48-72 h | Potency, µM (top dose mostly 96.7 µM), without a hit: at the highest dose activity change, negative = cytotoxicity, hits mostly inhibitors | hit rate 4.3% among 94,000; also: nearly all actives have a fitted effect of over 55% in size
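Viability of NIH 3T3 cells after 48 or 72 hr compound treatment at 37 °C was assessed by CellTiter-Glo, with luminescence imaged following a 10 min room-temperature step.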
hNpr1 antagonist: Natriuretic polypeptide receptor (hNpr1) antagonism - Primary qHTS. Atrial natriuretic peptide receptor 1 (Homo sapiens), P16066. HEK293 hNpr1 GloSensor cGMP, ANP-stimulated luminescence. Potency, µM (highest dose often 46.3 µM), for the others: at the top dose activity change, negative = inhibition, usual class: inhibitors. hit rate 1.6% among 76,000; calls by dose curve; also: nearly all actives have a fitted effect of over 60% in size
Target sequence (P16066 whole entry, looked up): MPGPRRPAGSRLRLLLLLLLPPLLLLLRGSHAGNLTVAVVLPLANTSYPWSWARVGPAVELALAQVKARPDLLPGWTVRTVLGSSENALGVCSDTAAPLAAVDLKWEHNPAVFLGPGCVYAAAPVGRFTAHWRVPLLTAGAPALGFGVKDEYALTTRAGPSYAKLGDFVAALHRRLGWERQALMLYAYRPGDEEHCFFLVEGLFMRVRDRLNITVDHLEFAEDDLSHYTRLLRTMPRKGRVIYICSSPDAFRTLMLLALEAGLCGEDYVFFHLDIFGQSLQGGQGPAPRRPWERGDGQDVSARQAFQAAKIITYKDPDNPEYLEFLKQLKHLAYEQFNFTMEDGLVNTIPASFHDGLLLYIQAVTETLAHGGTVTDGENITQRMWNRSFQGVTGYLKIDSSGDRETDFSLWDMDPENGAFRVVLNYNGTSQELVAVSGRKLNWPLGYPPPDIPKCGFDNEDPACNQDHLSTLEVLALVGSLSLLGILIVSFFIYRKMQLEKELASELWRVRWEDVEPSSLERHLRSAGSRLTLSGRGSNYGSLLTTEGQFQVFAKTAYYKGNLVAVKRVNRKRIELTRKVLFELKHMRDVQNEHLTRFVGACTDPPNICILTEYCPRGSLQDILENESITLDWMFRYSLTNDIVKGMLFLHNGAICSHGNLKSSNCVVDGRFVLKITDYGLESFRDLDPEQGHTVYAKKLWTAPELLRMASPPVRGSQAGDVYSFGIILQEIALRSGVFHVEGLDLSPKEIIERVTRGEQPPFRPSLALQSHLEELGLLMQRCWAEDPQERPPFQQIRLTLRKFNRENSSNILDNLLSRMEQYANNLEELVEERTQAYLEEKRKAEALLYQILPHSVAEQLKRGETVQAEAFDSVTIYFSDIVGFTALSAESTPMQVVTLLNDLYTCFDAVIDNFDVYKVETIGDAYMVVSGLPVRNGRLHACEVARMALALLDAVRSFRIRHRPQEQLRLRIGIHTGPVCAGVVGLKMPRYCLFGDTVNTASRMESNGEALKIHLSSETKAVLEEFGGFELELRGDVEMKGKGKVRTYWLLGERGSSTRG
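Compound pre-incubated 30 min at room temperature on GloSensor-loaded HEK293 cells stably carrying hNpr1 and the pGS-40F cGMP biosensor. Stimulation uses hNppA at 0.1 nM final; luminescence is taken at baseline and 20 min post-agonist.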
An asterisk follows results filed as active; i = inactive; ? = inconclusive; · = no result shown; [ ] = another dose, or the depositor's remark. Unless noted, calls follow the shape of the dose curve; as a rule, active = well fitted curve in the direction sought with a large enough effect; inconclusive = small, poorly fitted or top-dose-only effect, or another doubt; inactive = no such curve, though single readings can be large; an effect the other way counts as inactive or inconclusive. % is scaled to controls: 0 for no effect and ±100 for the full control effect; potency is read from the fitted curve at half-maximal effect.

SMILES	GPT2 inh	HEK cytotox	FLuc inh	NIH3T3 tox	hNpr1 antagonist
C[C@@H]1CN(Cc2cc(C(N)=O)oc2C(C)(C)C)CC[C@@]1(O)C1CCC1	4.2%	-12.7%	i	0.8%	2.3%
CC(Oc1cccc(Cl)c1)C(=O)Nc1ccc2c(N3CCOCC3)ncnc2c1 (stereo not given)	?	44.7µM*	i	?	-24.3%
COc1ccc2c(c1)OC[C@@H]1CN(CCC#N)C(=O)CCN(C(=O)c3ccc(F)cc3)[C@H]21	·	-24.0%	·	?	·
CCc1cccc(OCC(=O)c2ccc3c(c2)N(CC(=O)N(C)Cc2ccccc2)C(=O)CO3)c1	-29.8%	?	i	?	12.6µM*
C[C@H]1CCCN1C(=O)c1nnc(COc2ccccc2)n1-c1ccccc1	-16.3%[88.5 µM]	?	i	89.1µM*	-12.7%[70.6 µM]
O=C(NCC1CCCN(C(=O)c2ccsc2)C1)c1ccc(-c2ccccc2)cc1 (stereo not given)	i	44.7µM*	?	?	?
OC1CN(Cc2ccccc2)CCN(c2nc(-c3ccccc3)no2)C1 (stereo not given)	i	?	39.8µM*	-9.9%	?
N[C@H]1CO[C@H]2[C@@H]1OC[C@@H]2n1cc(CC2CCCCC2)nn1	4.0%[88.5 µM]	1.5%[230 µM]	i	-24.7%[230 µM]	-7.6%[70.6 µM]
COc1ccc(Cc2nnc3ccc(C(=O)N4CCN(Cc5ccccc5)CC4)cn23)cc1	i	?	·	?	·
Cc1nc(CN2CC3(CCN(C)C3)c3cc(C(=O)NCc4cccs4)ccc32)cs1 (stereo not given)	i	?	i	79.4µM*	-4.5%[70.6 µM]
Nc1cc(C(=O)N2CCc3onc(-c4ccc(-c5ccccc5)cc4)c3C2)[nH]n1	i	17.8µM*	?	?	12.6µM*
CC(=O)Nc1ccccc1-c1nccc2c(=O)cc(N(C)c3ccccc3)oc12	-8.0%[88.5 µM]	-25.4%[172 µM]	i	?	-5.8%[70.6 µM]
Cc1ccc2nc(NC(=O)C3CC(=O)N(c4n[nH]c5cccc(F)c45)C3)sc2c1 (stereo not given)	4.0%	25.1µM*	i	31.6µM*	-11.3%
COc1cccc(-c2ccc(C(=O)N3CCC(NC(=O)c4ccc(C)cc4)CC3)cc2)c1	3.8%	?	·	-31.8%	·
Cc1ccc(C(=O)NC2CCCN(Cc3ccc(-c4cc(C)cc(C)c4)cc3)C2)cc1 (stereo not given)	-17.7%	-19.4%	·	-18.2%	·
Cc1cc(C)c(CNC(=O)c2nc(-c3cccnc3)cc3c2ccn3C(C)C)c(=O)[nH]1	i	100µM*	i	?	-4.1%[70.6 µM]
COc1ccc(NC(=O)C2(C)CCCc3cnc(Nc4ccccc4)nc32)cn1 (stereo not given)	-12.1%[88.5 µM]	89.1µM*	i	79.4µM*	-21.0%[70.6 µM]
COc1ccc2c(c1)CN(C1CC1)C(=O)CCN2C(=O)C1CCC1	·	-18.1%	·	?	·
COCC(=O)N1CCCC(N2C(=O)c3c(c(C)nn3-c3ccccc3)C2C(C)C)C1 (stereo not given)	·	?	·	-4.7%	·
CCCC(=O)N1CC2(CCCN2Cc2cccnc2)Cc2ccccc21 (stereo not given)	1.8%	?	·	-24.3%	·
O=C(Nc1cccc(Cl)c1)c1cnc2c(c1)N([S+](=O)([O-])c1cccnc1)CCC2	?	100µM*	i	?	5.2%[70.6 µM]
O=C(Nc1cccc(-c2nnc3n2CCCC3)c1)c1ccc(Cl)cc1	i	?	?	?	-19.6%
FC(F)(F)c1ccccc1-c1cc(-c2cccnc2)c2cncn2c1	1.9%[88.5 µM]	63.1µM*	i	44.7µM*	-4.0%[70.6 µM]
O=c1[nH]c(N2CCOCC2)nc2c1CCN(Cc1ccc(F)cc1F)CC2	i	-6.4%	i	-18.5%	0.1%
Cn1cc(-c2cn(C)c(=O)n3cc(CNc4ccccc4)nc23)cn1	-5.3%[88.5 µM]	-28.3%[172 µM]	?	?	1.5%[70.6 µM]
SMILES	GPT2 inh	HEK cytotox	FLuc inh	NIH3T3 tox	hNpr1 antagonist
CCc1nc2c(c(-c3ccc(Cl)cc3)n1)CN(C(=O)COC)CC2	i	-17.9%	i	-23.9%	11.9%
Cc1ccccc1CN1CC2(COCC1=O)CN(c1ccc(C(F)(F)F)cn1)C2	?	89.1µM*	i	?	-0.9%[70.6 µM]
COc1ccccc1CN1CCc2nc(C(=O)N3CCOCC3)oc2CC1	i	100µM*	i	?	-5.8%[70.6 µM]
Cc1cccc(CNC(=O)c2noc(-c3ccc4c(c3)OCO4)n2)c1	i	?	?	?	-2.5%
Cc1ccc(-c2noc([C@@H]3C[C@@H](O)CN3Cc3nc4ccccc4n3C)n2)cc1F	1.5%[88.5 µM]	-6.5%[172 µM]	i	-27.7%[174 µM]	-3.4%[70.6 µM]
Cc1cc(-c2cc3c(ccn3C(C)C)c(C(=O)NCc3c(C)cc(C)[nH]c3=O)n2)ccn1	1.9%[88.5 µM]	44.7µM*	i	44.7µM*	-7.8%[70.6 µM]
c1ccc(N2CCN(c3cc4c(cn3)CN(Cc3ccncc3)CCN4)CC2)nc1	4.9%[88.5 µM]	79.4µM*	i	-26.9%[138 µM]	?
COc1ccc(C(=O)NC2CCN(c3cc(-c4ccccc4)[nH]n3)C2)c(OC)c1 (stereo not given)	-20.3%	6.7%	i	-11.0%	-3.5%
Cc1noc(C)c1-c1cc(-c2ccccc2F)cn2cncc12	-14.2%[88.5 µM]	79.4µM*	i	?	-3.3%[70.6 µM]
COCC(=O)NC1CCC12CCN(C(=O)Nc1ccc3c(c1)OCCO3)CC2 (stereo not given)	-0.1%	-22.9%	44.7µM*	?	-10.1%
Cc1nn2c(c1-c1ccccc1C(N)=O)N(C(=O)Cc1cccc(F)c1)CCC2	3.4%[88.5 µM]	-15.6%[172 µM]	i	?	-1.3%[70.6 µM]
O=C(NC1CCN(c2nc3ncccc3o2)C1)c1ccc(F)cc1 (stereo not given)	4.9%	0.5%	·	-12.6%	·
Cc1ccc(-c2cccc(CN)c2)c(C)c1	-6.8%[88.5 µM]	44.7µM*	·	28.2µM*	·
O=S(=O)(c1cccc2ccccc12)N1CCCC(CO)(Cc2cccc(Cl)c2)C1 (stereo not given)	-4.1%	?	i	44.7µM*	3.4%
O=C(CN1CCCc2nc(-c3ccncc3)ncc2C1=O)NCCCN1CCCC1=O	i	-4.7%	i	-17.6%	-2.1%
O=C(NC1CCN(c2cc(-c3ccc(F)cc3)[nH]n2)C1)c1cccc(Cl)c1 (stereo not given)	?	?	i	?	-16.4%
O=C(NCc1ccc2c(c1)OCO2)c1nc(-c2ccc(Cl)cc2)c2cnccn12	1.7%	-26.5%	25.1µM*	-25.2%	6.8%
CNC(=O)[C@H]1C[C@H](Oc2ccccc2)CN1Cc1c[nH]c2ccc(OC)cc12	i	?	i	-22.4%	-4.1%
